Measurements reported in PubChem BioAssay (NCATS).
“And” between values parts separate entries of the source, which are not always exact repeats. Equal values may be shown once. Values without a mark were called inactive. Results filed as inconclusive are left out. The source made the active and inactive calls. Unless noted, calls follow the shape of the dose curve; as a rule, active = well fitted curve in the direction sought with a large enough effect; inconclusive = small, poorly fitted or top-dose-only effect, or another doubt; inactive = no such curve, though single readings can be large; an effect the other way counts as inactive or inconclusive.

Legend:
[1] = qHTS assay for small molecule activators of the p53 signaling pathway (AID 651743; active = well fitted activation curve with a large enough effect in the signal ratio, not every such curve was filed as active; the % refers to the signal ratio; also: % of control where 0% means no effect); settings: HCT-116 p53RE-bla, beta-lactamase FRET ratio, 16 h; hits give high values
Summary of the method: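 p53RE-bla HCT-116 cells with a stably integrated beta-lactamase reporter under p53 response elements were plated, rested 5 hours at 37 C/5% CO2, then exposed to compounds in DMSO for 16 hours at 37 C. LiveBLAzer B/G FRET substrate was read after 2 hours at room temperature.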

[2] = qHTS assay for small molecule activators of the nuclear factor-kappa B (NF-kB) signaling pathway (AID 651749; active = well fitted activation curve with a large enough effect in the signal ratio; the % refers to the signal ratio; also: % of control where 0% means no effect); settings: NF-kB-bla ME-180 cells, beta-lactamase FRET ratio, 16 h; hits give high values
Summary of the method: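 ME-180 cells stably carrying a beta-lactamase reporter under an NF-kB response element were exposed to compound or DMSO vehicle for 16 hr at 37C, 5% CO2. Pathway activation was read by FRET, since reporter expression disrupts FRET.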

[3] = biological target: Tumor necrosis factor (Homo sapiens) (UniProt P01375); assay: qHTS assay to identify small molecules that stimulate Tumor Necrosis Factor-alpha (TNF-alpha) secretion (AID 651757; active = well fitted curve in the direction sought with a large enough effect in the signal ratio; the % refers to the signal ratio; also: 0% is about no effect); settings: Human cells, HTRF 665/615 ratio; series mostly up to 92.2 µM
Summary of the method: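 Secreted TNF-alpha from compound-treated THP-1 cells (17 hrs, 37 C) was quantified with a homogeneous time-resolved fluorescence antibody assay.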

[4] = qHTS assay to identify small molecules that stimulate interleukin-8 (IL-8) secretion (AID 651758; active = well fitted activation curve with a large enough effect in the signal ratio; the % refers to the signal ratio; also: 0% is about no effect); settings: HTRF ratio (665/615); series mostly up to 92.2 µM
Summary of the method: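 THP-1, 2000 cells/well; cpd 16 h, 37 C; add cryptate + XL665 anti-IL-8 Abs; RT 1-3 h; TR-FRET read.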

[5] = qHTS assay for environmental chemicals that activate the Aryl hydrocarbon Receptor (AhR) signaling pathway (AID 651777); settings: 1A2-DRE human hepatoma cells, luciferase, 24 h; hits give high values; also: % of control where 0% means no effect; nearly all actives have a fitted effect of over 15% in size
Summary of the method: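 Induction of CYP1A2 transcription through AhR is detected by luciferase in 1A2-DRE hepatoma cells. Compounds or DMSO act for 24 hr at 37 C before a 30 min One-Glo step at room temperature.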

[6] = biological target: Peroxisome proliferator-activated receptor alpha (Homo sapiens) (UniProt Q07869); assay: qHTS assay for small molecule agonists of the peroxisome proliferator-activated receptor alpha (PPARalpha) signaling pathway (AID 651778); settings: PathHunter PPARalpha complementation, chemiluminescence, 6 h; max response: hits give high values; also: potency is read from the fitted curve at half-maximal effect; as to max response: % of control where 0% means no effect
Summary of the method: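 Cells plated at 2,000/well and held overnight at 37 C, 5% CO2, then compound added by pin tool for 6 hr; after PathHunter detection reagent and 60 min at room temperature, chemiluminescence from enzyme complementation was read.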

[7] = qHTS assay for small molecule agonists of the antioxidant response element (ARE) signaling pathway (AID 651741; active = well fitted activation curve with a large enough effect in the signal ratio; the % refers to the signal ratio; also: potency is read from the fitted curve at half-maximal effect; as to activation: % of control where 0% means no effect); settings: HepG2 ARE-bla reporter, beta-lactamase FRET ratio, 16 h; series mostly up to 96 µM
Summary of the method: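 ARE-bla HepG2 cells (beta-lactamase reporter under ARE control) were plated at 2,000 cells/well, preincubated 5 h at 37 C/5% CO2, then treated with DMSO-dissolved compounds for 16 h at 37 C; LiveBLAzer B/G FRET substrate added, fluorescence read after 2 h at room temperature.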

[8] = qHTS assay for small molecule disruptors of the mitochondrial membrane potential - 1 hr assay (AID 651754; calls by dose curve; also: % is scaled to controls: 0 for no effect and ±100 for the full control effect; nearly all actives have a fitted effect of over 35% in size); settings: series mostly up to 92.2 µM
Summary of the method: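 Steps: seed HepG2 cells and let attach overnight; pin-transfer compound or vehicle; incubate 1 hr at 37C; add Mito-MPS dye for 30 min; read two-channel fluorescence for monomer and aggregate forms.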

[9] = qHTS assay for small molecule disruptors of the mitochondrial membrane potential - 5 hr assay (AID 651755; calls by dose curve; also: % is scaled to controls: 0 for no effect and ±100 for the full control effect; nearly all actives have a fitted effect of over 40% in size); settings: JC-1-type ratio dye; series mostly up to 92.2 µM
Summary of the method: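 HepG2 cells, attached overnight at 37C, were exposed to compound or DMSO for 5 hr at 37C, 5% CO2. Mito-MPS dye was then added for 30 min, and fluorescence read at 490/535 nm (monomers) and 540/590 nm (aggregates).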

[10] = biological target: Tumor susceptibility gene 101 protein (Homo sapiens) (UniProt Q99816); assay: qHTS Assay for Iinhibitors of HIV-1 Budding by Blocking the Interaction of PTAP/TSG101: Hit Validation (AID 651600); settings: PTAP peptide/TSG101 UEV interaction, biochemical assay; series mostly up to 57.5 µM; also: % is scaled to controls: 0 for no effect and ±100 for the full control effect; nearly all actives have a fitted effect of over 70% in size
Summary of the method: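 Tsg101 binding domain 10 uM + FITC-PTAP peptide 50 nM (final), 10 mM HEPES pH 7.5/0.15 M NaCl/0.01% Tween 20/3 mM EDTA/0.1 mM TCEP; 20 min RT; FP read, FITC filters.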

Sequence of Peroxisome proliferator-activated receptor alpha (Homo sapiens) (Q07869 whole entry, looked up): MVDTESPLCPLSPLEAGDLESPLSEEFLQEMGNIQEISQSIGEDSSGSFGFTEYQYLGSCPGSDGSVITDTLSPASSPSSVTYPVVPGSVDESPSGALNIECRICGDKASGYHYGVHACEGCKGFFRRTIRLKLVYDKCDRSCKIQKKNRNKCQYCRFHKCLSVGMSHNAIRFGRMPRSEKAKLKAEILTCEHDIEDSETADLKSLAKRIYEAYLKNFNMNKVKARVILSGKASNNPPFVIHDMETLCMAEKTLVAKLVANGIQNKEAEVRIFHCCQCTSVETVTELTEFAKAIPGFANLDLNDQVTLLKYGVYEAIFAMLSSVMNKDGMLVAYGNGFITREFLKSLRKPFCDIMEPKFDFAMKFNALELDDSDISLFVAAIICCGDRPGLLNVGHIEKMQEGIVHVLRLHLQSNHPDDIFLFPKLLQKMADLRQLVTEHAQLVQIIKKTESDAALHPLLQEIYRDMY
Sequence of Tumor necrosis factor (Homo sapiens) (P01375 whole entry, looked up): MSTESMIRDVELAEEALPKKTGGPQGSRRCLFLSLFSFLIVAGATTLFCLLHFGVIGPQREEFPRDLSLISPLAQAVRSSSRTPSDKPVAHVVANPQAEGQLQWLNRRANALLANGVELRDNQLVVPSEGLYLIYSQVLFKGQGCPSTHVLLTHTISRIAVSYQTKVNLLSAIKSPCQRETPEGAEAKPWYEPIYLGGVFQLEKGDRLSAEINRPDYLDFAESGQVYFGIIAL
Sequence of Tumor susceptibility gene 101 protein (Homo sapiens) (Q99816 whole entry, looked up, the tested form may be a part): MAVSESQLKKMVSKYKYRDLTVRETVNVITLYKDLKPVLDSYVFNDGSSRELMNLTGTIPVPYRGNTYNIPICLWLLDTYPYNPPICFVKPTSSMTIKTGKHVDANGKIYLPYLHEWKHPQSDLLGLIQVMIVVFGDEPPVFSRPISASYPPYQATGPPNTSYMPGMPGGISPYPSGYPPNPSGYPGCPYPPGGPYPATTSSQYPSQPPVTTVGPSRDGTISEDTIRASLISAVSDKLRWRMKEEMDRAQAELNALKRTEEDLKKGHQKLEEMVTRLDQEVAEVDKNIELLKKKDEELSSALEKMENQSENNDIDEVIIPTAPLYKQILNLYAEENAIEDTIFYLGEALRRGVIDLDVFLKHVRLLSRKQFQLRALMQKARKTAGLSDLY

C=Cc1ccccc1
activation [1]: -0.864% and -2.45% | activation [2]: -0.47% and -1.21% | outcome [3]: inactive | outcome [4]: inactive | activation [5]: 0.041% and 1.82% | max response [6]: -2.11% and 2.32%

CN(C)Cc1ccccc1
Potency [7]: inactive | activation [1]: -3.48% | activation [2]: 0.946% | outcome [8]: inactive | outcome [9]: inactive | outcome [3]: inactive | activation [5]: -1.16% | max response [6]: -9.3%

CC(=O)S[C@@H]1CC2=CC(=O)CC[C@]2(C)[C@H]2CC[C@@]3(C)[C@@H](CC[C@@]34CCC(=O)O4)[C@H]12
activation [1]: 29.9% | activation [5]: -3.59% | max response [6]: -2.36%

CCCCCCCCCC(=O)O
Potency [7]: inactive | activation [1]: -0.571% and 9.23% | activation [2]: -1.38% and -1.03% | outcome [3]: inactive | max response [6]: 5.25% and -0.468%

CC[C@H](C)/C=C(C)/C=C/C1=CC2=CC(=O)[C@]3(C)OC(=O)[C@@H](C(C)=O)[C@@H]3C2=CO1
outcome [10]: inactive

O=C(O)CC(O)(CC(=O)O)C(=O)O
activation [1]: -3% and -0.0659% and -0.0181% | activation [2]: -0.675% and 0.892% and -1.06% | outcome [8]: inactive | outcome [9]: inactive | outcome [3]: inactive | outcome [4]: inactive | activation [5]: 0.406% and -1.76% and 1.69% | max response [6]: -3.03% and 0.0721% and -1.17%

COC(C)=O
Potency [7]: inactive | outcome [3]: inactive | outcome [4]: inactive | activation [5]: 0.269% | max response [6]: 6.49%

CCCCCCCC/C=C\CCCCCCCC(=O)OC[C@@H](O)[C@H]1OC[C@H](O)[C@H]1O
Potency [7]: inactive | activation [1]: 1.59% | activation [2]: 0.379% | Potency [6]: 39.8 µM (active)

O=S(=O)(c1ccccc1)N(CC(F)(F)F)c1ccc(C(O)(C(F)(F)F)C(F)(F)F)cc1
Potency [7]: 27.3 µM (active) | activation [1]: 23.4% | activation [5]: 5.58% | max response [6]: -0.426%
